Compound activity (PubChem BioAssay)
HT1080NT lethal – kills 2HG-producing HT-1080-NT fibrosarcoma cells; AID 686970; HT-1080-NT fibrosarcoma viability, CellTiter-Glo ATP luminescence, 48 h; Potency, µM (series often up to 46.1 µM), for inactives: at the top dose activity, negative = less viability, usual class: cytotoxic; actives 1.6% (n = 360,000);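 note: NT is the 2HG producing partner of a matched IDH1 knockdown line; potency is the fitted concentration of half-maximal effect; 0% = DMSO-treated cells and -100% = media-only wells without cells; nearly all actives have a fitted effect of over 55% in size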
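HT-1080-NT; 750 cells/well; 5% FBS RPMI; 48 h compound, 37 degrees C; CellTiter-Glo luminescence; curve fitting and curve-class assignment.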
12-LOX inh – inhibitors of human 12S-lipoxygenase ALOX12. purified 12hLO, xylenol orange hydroperoxide absorbance. actives 1.1% (n = 580,000). AID 1671190. Potency, µM (doses to about 108 µM), for the others: at the top dose activity change, negative = inhibition, actives largely listed as inhibitors. P18054; note: potency is the fitted concentration of half-maximal effect
Target sequence (P18054 whole entry, looked up): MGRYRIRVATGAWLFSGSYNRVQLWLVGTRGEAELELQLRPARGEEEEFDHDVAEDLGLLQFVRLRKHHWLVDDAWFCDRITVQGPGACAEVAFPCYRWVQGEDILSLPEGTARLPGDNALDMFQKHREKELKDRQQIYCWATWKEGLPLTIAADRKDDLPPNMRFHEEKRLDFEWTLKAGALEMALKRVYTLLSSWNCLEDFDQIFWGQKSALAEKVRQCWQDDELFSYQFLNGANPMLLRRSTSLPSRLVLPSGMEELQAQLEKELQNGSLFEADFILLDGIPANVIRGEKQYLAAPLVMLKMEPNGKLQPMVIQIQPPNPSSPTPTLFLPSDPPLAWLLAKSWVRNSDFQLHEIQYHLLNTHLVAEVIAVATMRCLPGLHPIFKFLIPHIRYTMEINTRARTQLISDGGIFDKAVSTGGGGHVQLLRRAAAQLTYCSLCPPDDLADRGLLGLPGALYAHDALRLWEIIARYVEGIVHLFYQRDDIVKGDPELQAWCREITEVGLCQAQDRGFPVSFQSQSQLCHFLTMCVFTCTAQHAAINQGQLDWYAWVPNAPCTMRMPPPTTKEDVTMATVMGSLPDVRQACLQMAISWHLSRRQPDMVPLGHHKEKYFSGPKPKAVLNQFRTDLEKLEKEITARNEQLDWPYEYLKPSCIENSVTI
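Hydroperoxide product was detected by ferrous iron/xylenol orange as the 573 to 405 nm absorbance ratio. Arachidonic acid at 40 uM (final) was turned over for 30 min at room temperature by 150 nM human 12hLO, pH 7.0 Hepes buffer, after 15 min compound preincubation.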
TDP1 cell noCPT – qHTS for Inhibitors of human tyrosyl-DNA phosphodiesterase 1 (TDP1): qHTS in cells in absence of CPT; DT40 Tdp1-/- hTDP1 cells, no CPT, ATP luminescence, 48 h; Potency, µM (highest dose often 46.2 µM), without a hit: at the highest dose activity change, negative = growth inhibition, hits mostly inhibitors; actives 15% (n = 420,000); note: potency is the fitted concentration of half-maximal effect; nearly all actives have a fitted effect of over 55% in size
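Chicken DT40 Tdp1-/- cells stably complemented with human TDP1 were seeded at 400 cells/well with DMSO in place of 20 nM camptothecin. After compound pinning, cells grew at least 48 hr at 37 °C; viability read by CellTiter-Glo luminescence.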
DT40 TDP1 CPT – DT40-hTDP1 cell growth loss with CPT | chicken DT40 Tdp1-/-;hTDP1 cells + 20 nM CPT, ATP luminescence, 48 h | actives 12% (n = 420,000) | Potency, µM (highest dose often 46.2 µM), without a hit: at the top dose activity change, negative = growth inhibition, hits mostly inhibitors; note: potency is the fitted concentration of half-maximal effect; nearly all actives have a fitted effect of over 55% in size
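Chicken DT40 Tdp1-/- cells complemented with human TDP1, 400 cells/well, exposed to compounds plus 20 nM camptothecin for at least 48 h at 37 C; viability read as ATP content by CellTiter-Glo luminescence.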
IL-1B inflam inh – blocks inflammasome-driven IL-1 beta release; THP-1 LPS/ATP IL-1B secretion, AlphaLISA, 16 h; hits give low values; activity change, % at 57.5 µM; actives 4.7% (n = 360,000); AID 743279; in the data active = activity change below about -50%; inconclusive = mostly about -30% to -49%
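Secreted IL-1B measured by AlphaLISA bead assay after 16 h compound exposure of THP-1 cells; compounds (final up to 57.5 uM) added 1 h before LPS (250 ng/mL) and ATP (1.25 mM) stimulation; lower signal means less secretion.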
HT1080 IDH1KD tx – HT-1080 IDH1 knockdown cell toxicity (counter line). HT-1080 IDH1 knockdown viability, ATP luminescence, 48 h. actives 2% (n = 360,000). Potency, µM (top dose mostly 46.1 µM), inactives show at the highest dose activity, negative = toxicity, hits mostly cytotoxic;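 note: potency is the fitted concentration of half-maximal effect; 0% = DMSO wells and -100% = cell-free medium wells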
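In this qHTS, HT-1080 cells depleted of IDH1 are exposed for 48 h at 37 °C to compound titrations. Toxicity is scored from CellTiter-Glo luminescence, with DMSO as full viability and medium alone as none.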
Active calls of the source: *; ? = inconclusive; · = no result given; [ ] = dose if it differs, or a comment. Many of the other results were omitted from the sample, so hits are more common in it than they were. Unless noted, calls come from the whole dose curve; as a rule, active = well fitted curve in the direction sought with a large enough effect; inconclusive = small, poorly fitted or top-dose-only effect, or another doubt; inactive = no such curve, though single readings can be large; an effect the other way counts as inactive or inconclusive. Unless noted, % is set by controls: 0 for no effect and ±100 for the full control effect.

SMILES	HT1080NT lethal	12-LOX inh	TDP1 cell noCPT	DT40 TDP1 CPT	IL-1B inflam inh	HT1080 IDH1KD tx
CCCCNc1nc2c(c(=O)n(C)c(=O)n2C)n1Cc1ccccc1Cl	·	28%	·	·	·	·
CC1(C)CCC(=NNC(N)=S)CC1	-2%	?	29µM*	?	13	-3%
Cc1ccc(-c2cnc(CCC(=O)Nc3ccc(C(=O)OC(C)C)cc3)o2)cc1	·	30%	·	·	·	·
COc1ccc(NC(=O)CN2CCC(C)CC2)c([N+](=O)[O-])c1	14%	18%	8.2µM*	8.2µM*	?	6%
CCOc1ccccc1C(=O)NC(C(=O)OCC(C)C)C(C)C (stereo unspecified)	·	-7%	·	·	·	·
CCC1CCCCN1c1nc(-c2cccc(OC)c2O)nc2ccccc12 (stereo unspecified)	-25%	-5%	?	?	-8	-6%
CC1CCN(C(=O)CCc2ncc(-c3c(F)cccc3F)o2)CC1	·	47%	·	·	·	·
O=C(Cn1c(=O)n(Cc2ccco2)c(=O)c2oc3ccccc3c21)Nc1ccccc1	·	-5%	?	?	·	·
C/C(=N\Nc1nc(N2CCOCC2)nc(N2CCOCC2)n1)c1cccc([N+](=O)[O-])c1	1%	7%	-17%	4%	-3	5%
O=S1(=O)N=C(Nc2nc3c(s2)CCCC3)c2ccccc21	-19%	0%	5.2µM*	6.5µM*	5	-16%
CC(Nc1ccc(C(C)C)cc1)C(=O)Nc1ccc(Cl)cn1 (stereo unspecified)	·	10%	·	·	·	·
CCOC(=O)Cc1c(C)nc2c(-c3ccc(Cl)cc3)c(C(F)(F)F)nn2c1C	·	-8%	23µM*	23µM*	·	·
CCN(CC)C(=O)CC(c1cc(OC)c(OC)c(OC)c1)c1c(OC)cc(OC)c2ccc(=O)oc12 (stereo unspecified)	1%	33%	-21%	?	11	0%
Cc1cccc(NC(=O)CSc2nncn2CCc2cccs2)c1C	·	10%	·	·	·	·
COc1ccc(C/C(C)=N/NC(=S)Nc2ccc(Cl)cc2)cc1	-23%	0%	12µM*	15µM*	44	-17%
Cc1cccc(Nc2nc(-c3ccc([N+](=O)[O-])cc3)cs2)c1	·	-23%	·	·	·	·
CCc1nc2ccc(C(=O)N3CCN(c4ccc([N+](=O)[O-])cc4)CC3)cc2nc1CC	?	-10%	?	16µM*	?	-9%
Cc1ccc(-n2cc(CNCCc3cscn3)c(-c3ccc(F)cc3)n2)cc1	21µM*	?	23µM*	?	-94*	21µM*
COCc1cccc(C(=O)NCc2ccco2)c1	·	-28%	·	·	·	·
O=S(=O)(Nc1ccc2c(c1)nc1n2CCN(Cc2ccccc2)C1)c1ccc(F)cc1	-1%	-13%	?	26µM*	0	-1%
COC(=O)c1[nH]c2ccc(F)cc2c1NS(=O)(=O)c1ccc(OC)cc1	5.2µM*	-10%	3.3µM*	3.3µM*	41	?
CCOc1ccc(NC(=O)CN(C)C(=O)CCCOc2ccc(Br)cc2)cc1OCC	-4%	?	?	18µM*	-7	-13%
O=S(=O)(c1nccs1)N1CCN(c2nc(-c3cccs3)nc3ccccc23)CC1	1%	·	11µM*	?	·	-1%
CCc1nc2c(OCCOc3ccc(F)cc3)cccn2c1N(C=O)Cc1ccc(OC)cc1	2%	-6%	?	?	-21	0%
CCOC1=C2[C@@H](CN(S(=O)(=O)c3ccccc3C)[C@H]2c2ccc(Cl)cc2)[C@H]2C(=O)N(c3ccccc3)C(=O)[C@H]2C1	-5%	-15%	-16%	-11%	3	1%
SMILES	HT1080NT lethal	12-LOX inh	TDP1 cell noCPT	DT40 TDP1 CPT	IL-1B inflam inh	HT1080 IDH1KD tx
O=C(N/N=C/c1ccc(-c2cccc([N+](=O)[O-])c2)o1)c1cccs1	-5%	-10%	-25%	22%	35	8%
NC(=O)C(c1ccc(Br)cc1)c1ccc(C(=O)c2ccccc2)cc1 (stereo unspecified)	?	9%	15µM*	?	-91*	?
c1ccc(-c2csc(NC3CCCCC3)n2)cc1	-16%	?	-15%	6%	14	-7%
O=C(C[n+]1ccn(CCCNP2(=O)C=C(c3ccccc3)OC(c3ccccc3)=C2)c1)c1cccs1	1%	-17%	-20%	15µM*	?	1%
O=C(C1CCCN(S(=O)(=O)c2cccc3cccnc23)C1)N1CCN(c2ccc(F)cc2)CC1 (stereo unspecified)	-4%	316%	?	23µM*	7	-4%
Cc1ccnc(Nc2nc3ccccc3o2)n1	?	-5%	21µM*	?	2	?
Cc1noc(C)c1S(=O)(=O)Nc1c(NC2CCCCC2)c2ccccc2oc1=O	·	-17%	·	·	·	·
Cc1ccc(NC(=S)NCC2CCN(C(C)c3ccccc3)C2)cc1 (stereo unspecified)	-28%	?	16µM*	21µM*	?	-3%
Cn1c([C@H]2CCN(S(=O)(=O)c3cccc4cccnc34)C2)nc2ccccc21	·	8%[176 µM]	·	·	·	·
O=C(Cc1cccs1)Nc1nc(-c2ccc(F)c(F)c2)cs1	-7%	?	1.5µM*	8.2µM*	·	-6%
O=C(/C=C/c1ccc2c(c1)OCO2)NCCSCc1ccc(Cl)cc1Cl	-2%	-15%	?	?	-74*	?
CC1CCCN(C(=O)c2ccc(CN3C(=O)NC4(CCS(=O)(=O)CC4)C3=O)cc2)C1 (stereo unspecified)	·	12%	·	·	·	·
Cn1ccc2c(C(=O)NCc3cccnc3)nc(-c3cccc4cc[nH]c34)cc21	·	77%[176 µM]	·	·	·	·
CSc1ccc(CCNC(=O)CN2C(=O)COc3ccc(S(=O)(=O)N4CCCC4)cc32)cc1	·	-12%	?	23µM*	·	·
